Experimental data reported in the supplement of paper PMC11732987, “Enantioselective OTUD7B fragment discovery through chemoproteomics screening and high-throughput optimisation” (Communications Chemistry, 2025).

Tests used:
Experiment in all cases: log2 ratio of Biotin-Ahx-Ub-VS probe labelling (compound/DMSO); higher = less target engagement, active = hit call of the paper (q ≤ 0.05, log2 ratio ≤ -1)
Details in all cases: treatment time: 3 h
[1] = compound: CCC1N(CCc2sccc12)C(=O)CCl
How it was run: (§1)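 HEK293T lysate (495 µg per sample, in Tris/CHAPS/IGEPAL buffer with protease inhibitors) was exposed in triplicate to compound at 50 or 200 µM, or to DMSO, for 3 h, then to Biotin-Ahx-Ub-VS (0.5 µM final) for 1 h. The labelled DUBs were enriched on NeutrAvidin, digested with LysC and trypsin, and analysed by diaPASEF LC-MS/MS. Average base-two log ratios of compound over DMSO came from median-normalised label-free quantities by unpaired t-test. Only proteins with at least 2 unique peptides were used.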

[2] = compound: CN1c2ccccc2C(CS1(=O)=O)NC(=O)CCl
How it was run: as §1

[3] = compound: Cl.ClCC(=O)N1CCc2ncncc2C1
How it was run: as §1

[4] = compound: Cl.Cn1ncc2C(CCCc12)NC(=O)CCl
How it was run: as §1

[5] = compound: ClCC(=O)NC1CCOc2ccccc12
How it was run: as §1

[6] = compound: ClCC(=O)NC1CCCc2ccccc12
How it was run: (§2)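 HEK293T lysate (495 µg per sample, in Tris/CHAPS/IGEPAL buffer with protease inhibitors) was treated in triplicate with compound over a concentration series or DMSO for 3 h, then with Biotin-Ahx-Ub-VS (0.5 µM final) for 1 h. Labelled DUBs were NeutrAvidin-enriched, digested with LysC and trypsin, and run by diaPASEF LC-MS/MS. Spectronaut label-free protein quantities were global-median-normalised. Values are average log2 ratios compound/DMSO from an unpaired t-test, using proteins with ≥2 unique peptides.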

[7] = compound: ClCC(=O)N[C@@H]1CCCc2ccccc12
How it was run: as §2

[8] = compound: ClCC(=O)N[C@H]1CCCc2ccccc12
How it was run: as §2

[9] = compound: CCC1N(CCc2cc(OC)c(Cl)cc12)C(=O)CCl
How it was run: as §1

[10] = compound: CCCC1N(CCc2cc(OC)c(OC)cc12)C(=O)CCl
How it was run: as §1

[11] = compound: CN(Cc1cccc(Br)c1)C(=O)CCl
How it was run: as §1

[12] = compound: CN(Cc1ccccc1)C(=O)CCl
How it was run: as §1

[13] = compound: COc1ccc(CN(C)C(=O)CCl)cc1
How it was run: as §1

[14] = compound: COc1cccc(CN(CCCc2ccccc2)C(=O)CCl)c1
How it was run: as §1

[15] = compound: ClCC(=O)N1CCc2cc(Cl)c(Cl)cc2C1
How it was run: as §1

[16] = compound: ClCC(=O)N1CCc2nc(ncc2C1)-c1ccccc1
How it was run: as §1

[17] = compound: ClCC(=O)N1CCc2nocc2C1
How it was run: as §1

[18] = compound: ClCC(=O)N1CCc2scc(Br)c2C1
How it was run: as §1

[19] = compound: ClCC(=O)NC(C1CCCC1)c1cccs1
How it was run: as §1

Measured: log2 ratio of Biotin-Ahx-Ub-VS probe labelling

USP54 (UniProt Q70EL1)
Chain of UniProt Q70EL1 (Q70EL1 whole entry): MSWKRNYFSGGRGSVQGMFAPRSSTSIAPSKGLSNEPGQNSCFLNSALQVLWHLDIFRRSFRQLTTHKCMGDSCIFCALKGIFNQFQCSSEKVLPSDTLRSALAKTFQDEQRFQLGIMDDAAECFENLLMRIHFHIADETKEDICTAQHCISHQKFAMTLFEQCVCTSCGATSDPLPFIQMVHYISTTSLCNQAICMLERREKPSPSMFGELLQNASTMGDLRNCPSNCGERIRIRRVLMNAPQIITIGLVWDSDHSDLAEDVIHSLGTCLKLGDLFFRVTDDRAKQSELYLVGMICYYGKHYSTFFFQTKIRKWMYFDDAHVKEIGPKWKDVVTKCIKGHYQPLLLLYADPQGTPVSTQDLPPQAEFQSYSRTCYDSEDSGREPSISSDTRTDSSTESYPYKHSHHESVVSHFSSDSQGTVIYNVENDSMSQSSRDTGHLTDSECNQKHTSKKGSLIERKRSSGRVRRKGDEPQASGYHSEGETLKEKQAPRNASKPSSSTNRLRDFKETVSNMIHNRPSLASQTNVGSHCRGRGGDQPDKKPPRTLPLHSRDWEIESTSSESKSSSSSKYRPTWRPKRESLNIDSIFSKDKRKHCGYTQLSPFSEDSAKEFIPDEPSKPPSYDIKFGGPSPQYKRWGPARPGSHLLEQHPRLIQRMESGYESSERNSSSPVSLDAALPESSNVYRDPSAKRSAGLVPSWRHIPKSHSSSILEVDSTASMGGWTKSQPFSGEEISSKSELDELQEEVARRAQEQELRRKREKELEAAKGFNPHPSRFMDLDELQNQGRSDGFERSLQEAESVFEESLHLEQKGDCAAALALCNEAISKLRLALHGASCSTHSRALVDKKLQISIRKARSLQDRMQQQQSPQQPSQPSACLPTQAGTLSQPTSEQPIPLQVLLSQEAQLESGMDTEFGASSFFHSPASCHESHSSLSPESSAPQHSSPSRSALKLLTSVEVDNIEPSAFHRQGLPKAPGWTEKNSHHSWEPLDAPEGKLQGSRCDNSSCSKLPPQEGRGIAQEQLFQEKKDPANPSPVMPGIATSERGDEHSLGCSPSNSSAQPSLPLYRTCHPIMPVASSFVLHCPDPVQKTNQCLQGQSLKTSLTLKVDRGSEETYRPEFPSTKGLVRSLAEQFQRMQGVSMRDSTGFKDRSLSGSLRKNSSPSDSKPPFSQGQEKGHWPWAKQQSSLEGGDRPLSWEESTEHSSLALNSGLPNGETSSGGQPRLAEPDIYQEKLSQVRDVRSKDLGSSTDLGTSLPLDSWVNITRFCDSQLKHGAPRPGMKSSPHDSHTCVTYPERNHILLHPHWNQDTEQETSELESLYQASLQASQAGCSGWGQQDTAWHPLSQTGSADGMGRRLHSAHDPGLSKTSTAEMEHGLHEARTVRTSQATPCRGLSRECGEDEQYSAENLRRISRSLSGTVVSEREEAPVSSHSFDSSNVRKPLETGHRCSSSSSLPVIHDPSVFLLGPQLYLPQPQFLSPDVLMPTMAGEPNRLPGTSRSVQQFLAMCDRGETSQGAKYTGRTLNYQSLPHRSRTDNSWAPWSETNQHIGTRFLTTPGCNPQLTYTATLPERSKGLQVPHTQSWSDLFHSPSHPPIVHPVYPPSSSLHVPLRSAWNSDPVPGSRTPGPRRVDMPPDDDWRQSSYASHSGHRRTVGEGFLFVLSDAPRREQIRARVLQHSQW
inactive: [1]; compound concentration: 50uM 0.403 | [1]; compound concentration: 200uM -0.685 | [2]; compound concentration: 50uM 0.55 | [2]; compound concentration: 200uM -0.727 | [3]; compound concentration: 50uM 0.0984 | [4]; compound concentration: 50uM 0.166 | [5]; compound concentration: 50uM -0.806 | [5]; compound concentration: 200uM -0.859 | [6]; compound concentration: 0.78uM -0.349 | [6]; compound concentration: 1.56uM -0.87 | [6]; compound concentration: 3.13uM -0.672 | [6]; compound concentration: 25uM -0.646 | [6]; compound concentration: 50uM -0.519 | [6]; compound concentration: 100uM -0.598 | [6]; compound concentration: 200uM -0.947 | [7]; compound concentration: 0.78uM 0.232 | [7]; compound concentration: 1.56uM -0.0979 | [7]; compound concentration: 3.13uM -0.457 | [7]; compound concentration: 6.25uM -0.449 | [7]; compound concentration: 12.5uM -0.888 | [7]; compound concentration: 25uM 0.0566 | [7]; compound concentration: 50uM -0.582 | [7]; compound concentration: 100uM -0.163 | [7]; compound concentration: 200uM -0.256 | [8]; compound concentration: 0.78uM 0.15 | [8]; compound concentration: 3.13uM -0.564 | [8]; compound concentration: 6.25uM -0.753 | [8]; compound concentration: 12.5uM -0.0765 | [8]; compound concentration: 25uM -0.601 | [8]; compound concentration: 50uM -0.182 | [8]; compound concentration: 100uM 0.38 | [8]; compound concentration: 200uM -0.201 | [9]; compound concentration: 50uM -0.125 | [9]; compound concentration: 200uM -0.766 | [10]; compound concentration: 50uM -0.559 | [11]; compound concentration: 50uM 0.085 | [11]; compound concentration: 200uM -0.845 | [12]; compound concentration: 50uM -0.885 | [12]; compound concentration: 200uM -0.551 | [13]; compound concentration: 50uM -0.773 | [14]; compound concentration: 50uM -0.358 | [15]; compound concentration: 50uM -0.895 | [16]; compound concentration: 50uM -0.823 | [17]; compound concentration: 50uM -0.519 | [18]; compound concentration: 50uM -0.124 | [19]; compound concentration: 50uM 0.0591 | [19]; compound concentration: 200uM 0.198
active: [3]; compound concentration: 200uM -1.09 | [4]; compound concentration: 200uM -2.4 | [6]; compound concentration: 6.25uM -1.2 | [6]; compound concentration: 12.5uM -1.06 | [8]; compound concentration: 1.56uM -1.07 | [10]; compound concentration: 200uM -2.42 | [13]; compound concentration: 200uM -2.33 | [14]; compound concentration: 200uM -2.68 | [15]; compound concentration: 200uM -2.65 | [16]; compound concentration: 200uM -2.39 | [17]; compound concentration: 200uM -1.77 | [18]; compound concentration: 200uM -2.07

USP22 (UniProt Q9UPT9)
Chain of UniProt Q9UPT9 (Q9UPT9 whole entry): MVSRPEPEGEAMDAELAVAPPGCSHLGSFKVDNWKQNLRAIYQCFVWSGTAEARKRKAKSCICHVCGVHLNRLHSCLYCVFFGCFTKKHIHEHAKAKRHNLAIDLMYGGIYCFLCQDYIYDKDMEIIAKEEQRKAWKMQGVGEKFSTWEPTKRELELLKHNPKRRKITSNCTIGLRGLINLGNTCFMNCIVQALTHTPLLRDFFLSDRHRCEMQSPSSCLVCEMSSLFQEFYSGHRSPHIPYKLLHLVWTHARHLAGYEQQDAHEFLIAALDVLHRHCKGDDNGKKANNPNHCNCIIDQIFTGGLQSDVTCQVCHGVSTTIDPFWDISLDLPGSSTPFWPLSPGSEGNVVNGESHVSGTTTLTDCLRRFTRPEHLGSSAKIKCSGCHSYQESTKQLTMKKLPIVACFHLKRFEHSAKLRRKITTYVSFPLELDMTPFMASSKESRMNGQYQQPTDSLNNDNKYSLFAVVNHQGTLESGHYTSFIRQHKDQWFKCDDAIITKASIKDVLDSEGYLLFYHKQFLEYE
inactive: [1]; compound concentration: 50uM -0.0676 | [1]; compound concentration: 200uM -0.0769 | [2]; compound concentration: 50uM -0.0879 | [2]; compound concentration: 200uM -0.227 | [3]; compound concentration: 50uM 0.165 | [3]; compound concentration: 200uM -0.284 | [4]; compound concentration: 50uM 0.167 | [4]; compound concentration: 200uM -0.0888 | [5]; compound concentration: 50uM 0.0839 | [5]; compound concentration: 200uM -0.0221 | [6]; compound concentration: 0.78uM -0.256 | [6]; compound concentration: 1.56uM -0.271 | [6]; compound concentration: 3.13uM -0.269 | [6]; compound concentration: 6.25uM -0.318 | [6]; compound concentration: 12.5uM -0.0891 | [6]; compound concentration: 25uM -0.169 | [6]; compound concentration: 50uM -0.192 | [6]; compound concentration: 100uM -0.263 | [6]; compound concentration: 200uM -0.376 | [7]; compound concentration: 0.78uM -0.254 | [7]; compound concentration: 1.56uM -0.18 | [7]; compound concentration: 3.13uM -0.341 | [7]; compound concentration: 6.25uM -0.0166 | [7]; compound concentration: 12.5uM -0.101 | [7]; compound concentration: 25uM -0.166 | [7]; compound concentration: 50uM -0.259 | [7]; compound concentration: 100uM -0.0453 | [7]; compound concentration: 200uM -0.238 | [8]; compound concentration: 0.78uM -0.107 | [8]; compound concentration: 1.56uM -0.258 | [8]; compound concentration: 3.13uM -0.171 | [8]; compound concentration: 6.25uM -0.0996 | [8]; compound concentration: 12.5uM -0.17 | [8]; compound concentration: 25uM -0.0497 | [8]; compound concentration: 50uM -0.0246 | [8]; compound concentration: 100uM -0.0113 | [8]; compound concentration: 200uM -0.194 | [9]; compound concentration: 50uM -0.141 | [9]; compound concentration: 200uM -0.349 | [10]; compound concentration: 50uM -0.229 | [10]; compound concentration: 200uM -0.475 | [11]; compound concentration: 50uM -0.105 | [11]; compound concentration: 200uM 0.476 | [12]; compound concentration: 50uM -0.208 | [12]; compound concentration: 200uM -0.176 | [13]; compound concentration: 50uM -0.0376 | [13]; compound concentration: 200uM -0.15 | [14]; compound concentration: 50uM -0.102 | [14]; compound concentration: 200uM -0.225 | [15]; compound concentration: 50uM -0.0223 | [15]; compound concentration: 200uM -0.226 | [16]; compound concentration: 50uM -0.0429 | [16]; compound concentration: 200uM -0.339 | [17]; compound concentration: 50uM 0.0391 | [17]; compound concentration: 200uM -0.233 | [18]; compound concentration: 50uM -0.0943 | [18]; compound concentration: 200uM -0.362 | [19]; compound concentration: 50uM -0.0796 | [19]; compound concentration: 200uM -0.154

USP42 (UniProt Q9H9J4)
Chain of UniProt Q9H9J4 (Q9H9J4 whole entry): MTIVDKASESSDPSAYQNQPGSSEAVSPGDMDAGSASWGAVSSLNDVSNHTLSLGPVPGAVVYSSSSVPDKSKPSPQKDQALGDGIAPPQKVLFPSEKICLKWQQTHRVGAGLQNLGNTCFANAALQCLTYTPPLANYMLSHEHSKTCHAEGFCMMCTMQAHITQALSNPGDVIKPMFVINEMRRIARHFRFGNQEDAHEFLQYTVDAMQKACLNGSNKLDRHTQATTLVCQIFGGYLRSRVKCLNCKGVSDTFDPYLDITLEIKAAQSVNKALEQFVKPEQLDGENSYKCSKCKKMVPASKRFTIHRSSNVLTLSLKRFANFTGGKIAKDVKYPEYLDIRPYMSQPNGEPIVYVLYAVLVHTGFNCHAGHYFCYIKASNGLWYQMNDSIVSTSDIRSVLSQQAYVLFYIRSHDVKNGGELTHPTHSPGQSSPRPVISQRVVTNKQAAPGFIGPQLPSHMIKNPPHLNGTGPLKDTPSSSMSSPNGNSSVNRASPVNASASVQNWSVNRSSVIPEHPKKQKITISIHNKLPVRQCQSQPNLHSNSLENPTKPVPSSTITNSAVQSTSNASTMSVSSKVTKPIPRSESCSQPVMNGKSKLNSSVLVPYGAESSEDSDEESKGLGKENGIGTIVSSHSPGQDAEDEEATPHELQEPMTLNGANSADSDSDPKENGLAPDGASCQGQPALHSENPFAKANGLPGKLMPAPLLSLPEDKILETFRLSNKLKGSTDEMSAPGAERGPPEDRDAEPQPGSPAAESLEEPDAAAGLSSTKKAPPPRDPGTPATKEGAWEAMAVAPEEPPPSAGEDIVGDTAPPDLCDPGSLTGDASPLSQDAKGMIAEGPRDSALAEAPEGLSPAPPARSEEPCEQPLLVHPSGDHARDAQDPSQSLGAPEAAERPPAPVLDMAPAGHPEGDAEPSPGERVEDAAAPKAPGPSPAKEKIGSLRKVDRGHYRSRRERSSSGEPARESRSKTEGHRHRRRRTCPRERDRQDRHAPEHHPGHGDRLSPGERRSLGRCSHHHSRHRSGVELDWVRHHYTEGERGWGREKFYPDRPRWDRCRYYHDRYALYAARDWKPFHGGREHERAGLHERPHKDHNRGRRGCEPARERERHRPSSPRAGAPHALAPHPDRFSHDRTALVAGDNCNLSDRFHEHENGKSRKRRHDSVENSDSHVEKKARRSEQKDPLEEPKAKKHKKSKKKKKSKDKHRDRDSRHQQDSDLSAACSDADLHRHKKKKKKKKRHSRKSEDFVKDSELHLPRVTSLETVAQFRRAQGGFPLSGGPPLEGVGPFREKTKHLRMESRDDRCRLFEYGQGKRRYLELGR
inactive: [1]; compound concentration: 50uM 0.0875 | [1]; compound concentration: 200uM 0.424 | [2]; compound concentration: 50uM 0.125 | [2]; compound concentration: 200uM 0.131 | [3]; compound concentration: 50uM 0.0642 | [3]; compound concentration: 200uM 0.249 | [4]; compound concentration: 50uM -0.167 | [4]; compound concentration: 200uM 0.115 | [5]; compound concentration: 50uM -0.093 | [5]; compound concentration: 200uM 0.371 | [6]; compound concentration: 0.78uM -0.0166 | [6]; compound concentration: 1.56uM -0.0953 | [6]; compound concentration: 3.13uM -0.0821 | [6]; compound concentration: 6.25uM -0.0491 | [6]; compound concentration: 12.5uM -0.106 | [6]; compound concentration: 25uM -0.0142 | [6]; compound concentration: 50uM -0.0733 | [6]; compound concentration: 100uM 0.00602 | [6]; compound concentration: 200uM -0.207 | [7]; compound concentration: 0.78uM 0.0511 | [7]; compound concentration: 1.56uM 0.0688 | [7]; compound concentration: 3.13uM 0.0123 | [7]; compound concentration: 6.25uM 0.154 | [7]; compound concentration: 12.5uM -0.0261 | [7]; compound concentration: 25uM 0.0226 | [7]; compound concentration: 50uM -0.157 | [7]; compound concentration: 100uM 0.109 | [7]; compound concentration: 200uM 0.00814 | [8]; compound concentration: 0.78uM -0.186 | [8]; compound concentration: 1.56uM -0.0565
